# Out of some 310,000 compounds screened, about 18,000 (5.8%) were called active. Roughly 22% stayed inconclusive and do not appear here. Calls follow the shape of the dose curve; as a rule, active = well fitted inhibition curve with a large enough effect; inconclusive = small, poorly fitted or top-dose-only effect, or another doubt; inactive = no such curve, though single readings can be large or run the other way. For the sample, actives were picked, then their nearest neighbours and some compounds at random.
# Assay: Primary qHTS for delayed death inhibitors of the malarial parasite plastid, 48 hour incubation
# Settings: P. falciparum luciferase growth in erythrocytes; series mostly up to 28.7 µM; activity change, negative = inhibition: at the top concentration
# Summary of the method: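 Here the parasites carry a stable luciferase gene and grow inside erythrocytes in Albumax-based RPMI medium with compound for one erythrocytic cycle. Activity is scored as loss of luminescent signal.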
# % is scaled to controls: 0 for no effect and ±100 for the full control effect; potency is read from the fitted curve at half-maximal effect.
SMILES,"activity change, negative = inhibition",Potency
CCN(CC)c1ccc(NC(=O)CN2C(=O)NC3(CCc4ccccc43)C2=O)cc1 (centres undefined),-23.1% (inactive),–
CC(NC(=O)c1cc(=O)[nH]c2ccccc12)c1ccc(F)cc1F (centres undefined),-8.85% (inactive),–
O=C(CNC(=O)c1ccc2ccccc2c1)Nc1ncccc1O,96.1% (inactive),–
O=S(=O)(c1ccc(Cl)s1)N1CCC2(CC1)OCCO2,5.07% (inactive),–
CCC1(C)NC(=O)N(CC(=O)N2CCN(c3cccc(Cl)c3)CC2)C1=O (centres undefined),-20% (inactive),–
Cc1ccc(NC(=O)CCCNC(=O)c2ccc(Cl)cc2)cc1S(=O)(=O)N1CCOCC1,–,inactive
COc1ccc(S(=O)(=O)N2CCCCC2)cc1Br,-17.1% (inactive),–
CC(=O)Nc1ccc(Nc2ncnc3c2nnn3Cc2ccccc2Cl)cc1,-22.4% (inactive),–
c1ccc(C(c2ccccc2)N2CCN(Cc3nnnn3C3CCCCC3)CC2)cc1,–,8.28 µM (active)
O=C(Nc1cccc(NC(=O)c2ccc(Br)cc2)c1)c1ccccc1,38.2% (inactive),–
COC/C=C/C1=CC2=CC(=O)C(C)(OC(=O)CCC(=O)OC)C(=O)C2=CO1 (centres undefined),36.7% (inactive),–
O=C(CN1CCCCCC1)Nc1ccc(Br)cc1[N+](=O)[O-],17.6% (inactive),–
Cn1c(C(=O)NCCCN2CCN(c3cccc(Cl)c3)CC2)cc2c(=O)n(C)c3ccccc3c21,-10.9% (inactive),–
CCCCOCCCNC(=O)c1ccccc1OCC,–,10.4 µM (active)
COc1cc(/C=C2\CCCc3c2nc2ccccc2c3C(=O)O)cc(Cl)c1O,7.14% (inactive),–
O=C(NC1CCCC1)C(c1ccc(Cl)cc1)N(C(=O)c1csnn1)C1CC1 (centres undefined),-27.3% (inactive),–
Cc1ccc(NC(=O)OCCNC(=O)c2ccncc2)cc1,20.4% (inactive),–
CC1CN(C(=O)COC(=O)c2cccc(NS(=O)(=O)c3ccccc3)c2)CC(C)O1 (centres undefined),15% (inactive),–
CC(=O)Nc1ccc(NC(=O)C(NS(=O)(=O)c2ccc3c(c2)OCCO3)C(C)C)cc1 (centres undefined),-15.4% (inactive),–
N#Cc1c(-c2ccccc2)nc(SCc2ccc([N+](=O)[O-])cc2)[nH]c1=O,19.2% (inactive),–
O=C(CCCN1C(=O)/C(=C\c2ccco2)SC1=S)Nc1cccc2ccccc12,5.18% (inactive),–
Cc1nc2ccccn2c(=O)c1NC(=O)c1cccs1,-6.71% (inactive),–
Cc1cccc(Nc2nnc(SCC(=O)c3c(N)n(C4CC4)c(=O)[nH]c3=O)s2)c1C,–,11.7 µM (active)
COc1cc(NC(=O)N2CCOCC2)cc(OC)c1,11% (inactive),–
O=C(O)c1ccc(S(=O)(=O)N2CCOCC2)o1,23.6% (inactive),–

SMILES,"activity change, negative = inhibition",Potency
CCC(c1nnnn1C1CCCC1)N(Cc1cccs1)Cc1cc2cccc(C)c2[nH]c1=O (centres undefined),–,10.4 µM (active)
CN(C(=O)COC(=O)Cn1cnc2c1c(=O)n(C)c(=O)n2C)C1(C#N)CCCCC1,22.8% (inactive),–
COc1ccccc1Oc1ccc(N2CC(C(=O)OCC(=O)c3ccc(F)cc3)CC2=O)cc1 (centres undefined),40% (inactive),–
O=C(c1cn(-c2ccccc2)nc1-c1cccnc1)N1CCCCC1,-29.5% (inactive),–
CC(C)c1ccc(Nc2ncccc2C#N)cc1,109% (inactive),–
C[C@H](NC(=O)c1nc[nH]c1C(=O)NCC(=O)OC(C)(C)C)C(=O)OCc1ccccc1,34.1% (inactive),–
Nc1nc(-c2ccccc2)cc(-c2ccccc2)n1,35.2% (inactive),–
Cc1cccc(C)c1NC(=O)N1CC(C)OC(C)C1 (centres undefined),-2.21% (inactive),–
Nc1cccc(CCc2nc3ccccc3[nH]2)c1,68.8% (inactive),–
COc1ccc(C(C(=O)NC2CCCCC2)N(C(=O)Cc2c[nH]c3ccccc23)c2ccccc2)cc1OC (centres undefined),–,13.1 µM (active)
NC(=O)C1CCN(C(=O)c2ccc(F)c(S(=O)(=O)N3CCOCC3)c2)CC1,5% (inactive),–
COc1cc(C2C(C(=O)c3ccc(C)o3)=C(O)C(=O)N2CCc2ccccc2)ccc1O (centres undefined),56.4% (inactive),–
COc1ccc(C2CC(c3ccccc3)=NN2C(=O)CSc2nccc(=O)[nH]2)cc1 (centres undefined),3.53% (inactive),–
CC(=O)c1ccc(S(=O)(=O)N2CCC3(CC2)OCCO3)cc1,-5.09% (inactive),–
Cc1ccccc1Nc1nnc(SCC(=O)c2cc3ccccc3o2)s1,10.3% (inactive),–
Cn1c(SCC(=O)N2CCCC2)nnc1-c1cccs1,20.1% (inactive),–
O=C(Cn1nc(C(=O)O)c2ccccc2c1=O)Nc1ccc(F)cc1,29% (inactive),–
COc1ccc(N2CCN(c3ccc([N+](=O)[O-])cc3Cl)CC2)cc1,5.17% (inactive),–
C/C(=N/OC(=O)c1ccc(Br)cc1)c1ccc(C)cc1,19.2% (inactive),–
COc1cccc(NC(=O)COC(=O)/C=C/c2ccco2)c1,23.3% (inactive),–
CC(Nc1nc(N2CCCC2)nc2ccccc12)c1ccccc1 (centres undefined),–,3.7 µM (active)
CCN(CC)C(=O)COc1coc(CN2CCN(Cc3ccccc3)CC2)cc1=O,3.2% (inactive),–
N#CCCN(C(=O)COC(=O)c1ccc(S(=O)(=O)N2CCCCCC2)cc1)c1ccccc1,-10.5% (inactive),–
COc1cccc(C(=O)OCC(=O)c2[nH]c(C)c(C(C)=O)c2C)c1,8.79% (inactive),–
O=S(=O)(NCCc1ccc(Cl)cc1)c1cccs1,20.8% (inactive),–

SMILES,"activity change, negative = inhibition",Potency
NC(=O)COC(=O)/C=C/c1ccc2ccccc2n1,0% (inactive),–
CCOc1ccc(C(O)Cn2c(=N)n(CCN3CCCCC3)c3ccccc32)cc1 (centres undefined),–,4.65 µM (active)
COCCNc1ncnc2c1nc1n2CCCC1,31.9% (inactive),–
CC(=O)c1ccc(S(=O)(=O)N2CCN(C(=O)/C=C/c3ccc4ccccc4n3)CC2)cc1,–,11.7 µM (active)
COc1ccc2nc(SCc3ccccc3)nc(C)c2c1,255% (inactive),–
COc1ccc(CN(C)C(=O)Cc2c[nH]c3ccccc23)c(OC)c1OC,13.9% [at 0.00184 µM] (inactive),–
Cc1ccc(F)cc1NC(=O)CSCc1c(C)noc1C,1.25% (inactive),–
O=C(NCc1ccccc1Cl)C1CCN(c2ncnc3c2nc2n3CCCCC2)CC1,-17.5% (inactive),–
O=C(Cc1cccs1)Nc1cccc(-c2nc3ccccc3[nH]2)c1,-15% (inactive),–
C=CCn1c(SCC(=O)NCCCO)nc2sc3c(c2c1=O)CCC3,-8.06% (inactive),–
Cn1c(C(=O)NCCN2CCc3ccccc3C2)cc2c(=O)[nH]c3ccccc3c21,–,13.1 µM (active)
CCN(c1ccc2c(c1)OCO2)S(=O)(=O)c1cc(Br)cc2c1N(C(=O)C1CC1)CC2,–,1.47 µM (active)
O=C(Nc1cccnc1)c1cccc(S(=O)(=O)N2CCCC2)c1,-11.3% (inactive),–
Cc1cccc(C)c1NC(=S)N1CCCCCC1,-4.47% (inactive),–
Cc1cccc2cc(CN(C(=O)c3cccs3)c3ccccc3)c(=O)[nH]c12,-0.703% (inactive),–
COc1ccc(C[C@H](C(=O)O)N2C(=O)c3ccc(C(=O)O)cc3C2=O)cc1,11.4% (inactive),–
CCCN(CCC)c1nc2c(C)cccn2c(=O)c1/C=C1/SC(=S)N(Cc2ccco2)C1=O,–,1.31 µM (active)
CC1CCCC(C)N1C(=O)CSc1nnnn1C1CCCC1 (centres undefined),27.6% (inactive),–
CC1CCN(S(=O)(=O)c2ccc(S(=O)(=O)NCc3ccco3)cc2)CC1,7.63% (inactive),–
Cc1ccc(S(=O)(=O)NCC(=O)N(CC(=O)NCC2CCCO2)c2cccc(F)c2)cc1 (centres undefined),1.59% (inactive),–
COc1ccc(CN2C(=O)CN=C2Nc2ccc(C)cc2C)cc1,-2.89% (inactive),–
O=C(NCCc1ccc(C(F)(F)F)cc1)c1ccc2c(c1)OCO2,13% (inactive),–
COC(=O)c1c(NC(=O)COc2ccc(Cl)cc2Cl)sc2c1CC(C)(C)NC2(C)C,–,8.28 µM (active)
Cc1ccc(-n2c(Cc3cccs3)nnc2SCC(=O)OC(C)C)cc1,–,11.7 µM (active)
Nc1cccc(-c2cc(-c3ccccc3)nc(-c3cccc(N)c3)n2)c1,–,10.4 µM (active)

SMILES,"activity change, negative = inhibition",Potency
COc1ccc(CCNC(=O)COC(=O)Cc2cccc(F)c2)cc1,-17.1% (inactive),–
COc1ccc(CN(C)C(=O)Cc2ccsc2)c(OC)c1OC,–,13.1 µM (active)
Cc1ccccc1NC(=O)COc1cccc2c1CCNC2=O,-6.39% (inactive),–
COC(=O)C(NC(=O)c1ccc(OC)cc1)(Nc1ncc(S(=O)(=O)c2ccc([N+](=O)[O-])cc2)s1)C(F)(F)F (centres undefined),–,8.28 µM (active)
O=C(COc1ccc(Cl)cc1Cl)N/N=C/c1ccccn1,-14% (inactive),–
CCCc1cc(=O)oc2c(C)c(OCC(=O)NCc3ccccn3)ccc12,4.08% (inactive),–
COc1ccc(-c2nnc(SC(C)C#N)o2)cc1 (centres undefined),27.5% (inactive),–
COc1ccc(C)cc1NC(=O)CSc1nnc2ccc(-c3ccccn3)nn12,-5.83% (inactive),–
O=C(CCNS(=O)(=O)c1ccccc1)Nc1ccc(Cl)cc1C(=O)c1ccccc1,–,11.7 µM (active)
O=C(OCc1ccc([N+](=O)[O-])cc1)C1CC(=O)N(Cc2ccccc2Cl)C1 (centres undefined),16.3% (inactive),–
COc1ccc(-n2c(SCC(=O)OC(C)C)nnc2-c2ccccn2)cc1,1.41% (inactive),–
COc1ccccc1N1CCN(Cc2cc(OC)c3c(c2)OCO3)CC1,55% (inactive),–
CCN(CC(=O)Nc1c(F)cccc1F)C(=O)CN1c2cccc3cccc(c23)S1(=O)=O,12.2% (inactive),–
CCOC(=O)c1ccc(NC(=O)c2nc[nH]c2C(=O)N[C@@H](CCCCNC(=O)OC(C)(C)C)C(=O)OC(C)(C)C)cc1,–,6.57 µM (active)
O=C(Nc1ccc(NC(=O)c2ccc3c(c2)OCO3)cc1)c1cccc(Cl)c1,-18.9% (inactive),–
Cc1cccc(NC(=O)c2nc[nH]c2C(=O)NCC(=O)OCc2ccccc2)c1,11.7% (inactive),–
CCn1c(SCC(=O)NC2CC2)nnc1-c1ccccc1OC,19.1% (inactive),–
N#Cc1cccc(NC(=O)C2CCCN(C(=O)c3ccc(Cl)cc3)C2)c1 (centres undefined),–,9.28 µM (active)
COc1ccc(-c2nnc(SCc3cccnc3)o2)cc1,-42.2% (inactive),–
Cc1cc(C)c(NC(=O)CN2CCCCCC2)c(C)c1,49.9% (inactive),–
CCN1CCN(c2ccc([N+](=O)[O-])cc2C(=O)c2ccc(Cl)cc2)CC1,0% (inactive),–
Cc1cc(C)n2nc(C(=O)OCC(=O)N(CCC#N)c3ccc(F)cc3)nc2n1,11.8% (inactive),–
CCOC(=O)c1[nH]cnc1C(=O)Nc1ccccc1C,2.17% (inactive),–
O=C(O)C1CCCCC1C(=O)N1CCN(S(=O)(=O)c2ccc(F)cc2)CC1 (centres undefined),17.8% (inactive),–

# Source: PubChem BioAssay AID504832 (National Center for Advancing Translational Sciences (NCATS), 2011)
